GSTO1 counter: blocks human GSTO1 in RBBP9 counter-screen. P78417. recombinant GSTO1, activity-based probe fluorescence polarization. inhibition, % at 5.96 µM. hit rate 1.1% among 300,000. AID 1974;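 active = inhibition above the campaign mean inhibition plus 3 SD, cut at about 35% in these data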;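 note: 0% = GSTO1-1 with DMSO and 100% = wells lacking GSTO1-1 enzyme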
Target sequence (P78417 whole entry, looked up): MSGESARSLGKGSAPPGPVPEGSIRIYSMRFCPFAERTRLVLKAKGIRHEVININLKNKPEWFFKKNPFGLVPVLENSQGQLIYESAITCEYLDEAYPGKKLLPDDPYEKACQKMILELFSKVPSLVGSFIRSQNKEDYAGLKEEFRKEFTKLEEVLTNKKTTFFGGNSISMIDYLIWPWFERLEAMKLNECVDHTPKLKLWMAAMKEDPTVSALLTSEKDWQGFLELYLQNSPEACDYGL
PAD4 FP inh: PAD4 (human) enzyme inhibition; Q9UM07; recombinant PAD4, RCA probe fluorescence polarization; inhibition, % at 6.36 µM; hit rate 0.41% among 330,000;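 active = percent inhibition above a cutoff equal to the mean of all tested compounds plus 3 SD, cut at about 15% in these data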;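 note: 0% = PAD4 with RCA probe and DMSO and 100% = probe without PAD4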
LYPLA2 counter: counter-screen for PME1 inhibitors: inhibitors of human LYPLA2; O95372; recombinant LYPLA2, FP-Rh probe fluorescence polarization; inhibition, % at 5.9 µM; hit rate 0.38% among 320,000;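 active = inhibition above the screen-wide mean plus 3 SD, limit set per campaign, cut at about 26% in these data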;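 note: 0% = LYPLA2 with DMSO and 100% = wells lacking LYPLA2 enzyme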
Target sequence (O95372 whole entry, looked up): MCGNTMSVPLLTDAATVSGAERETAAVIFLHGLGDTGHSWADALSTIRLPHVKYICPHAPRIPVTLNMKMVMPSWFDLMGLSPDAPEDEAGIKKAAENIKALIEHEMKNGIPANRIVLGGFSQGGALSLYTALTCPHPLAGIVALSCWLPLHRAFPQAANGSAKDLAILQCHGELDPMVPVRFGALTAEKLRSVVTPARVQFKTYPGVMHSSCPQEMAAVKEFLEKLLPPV
ZTA DNA inh: counter-screen for EBNA-1 inhibitors: inhibitors of Epstein-Barr virus ZTA; P03206; ZTA-DNA binding, fluorescence polarization; inhibition, % at 11 µM; hit rate 0.15% among 320,000; AID 2234; in the data active = inhibition above about 33%
EBNA-1 inhibitor: blocks EBNA-1 binding to DNA; hit rate 0.34% among 300,000; inhibition, % at 14.8 µM; EBNA-1 DNA binding, fluorescence polarization; in the data active = inhibition above about 28%
LYPLA1 inh: blocks human lysophospholipase 1, a PME1 counter-screen. O75608. recombinant LYPLA1, FP-Rh probe fluorescence polarization. inhibition, % at 5.9 µM. hit rate 0.16% among 320,000;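 active = inhibition above the mean of all tested compounds plus 3 SD, set per campaign, cut at about 14% in these data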;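 note: inhibitors block serine hydrolase probe labeling of LYPLA1 so polarization falls; 0% = enzyme with DMSO and 100% = wells lacking LYPLA1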
GSTO1 confirm: GSTO1 (human) inhibition, confirmation. shares compounds with GSTO1 counter. recombinant GSTO1, probe fluorescence polarization. inhibition, % at 5.96 µM. hit rate 54% among 2,400. AID 2176;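 active = inhibition above the primary screen's cutoff, its mean inhibition plus 3 SD, cut at about 35% in these data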;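 note: loss of polarization as inhibitors block binding of rhodamine sulfonate ester activity probe; 0% = GSTO1 with DMSO and 100% = wells lacking GSTO1 enzyme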
* marks the source's active call; other numbers are inactive results; / = not tested or not shown; ! = not active in a repeat. Compounds with a hit are over-represented: about 1.7% of the library has one in this group of screens.

SMILES	GSTO1 counter	PAD4 FP inh	LYPLA2 counter	ZTA DNA inh	EBNA-1 inhibitor	LYPLA1 inh	GSTO1 confirm
CC1=C(C)/C(=N/OC(=O)c2cccc([N+](=O)[O-])c2)C=CC1=O	47.2*	-2.0	-2.4	-9.7	7.9	-6.4	-0.2
CC(C)(C)c1n[nH]c(=S)n(/N=C/c2cccs2)c1=O	-0.2	-0.4	-4.8	-2.1	-7.1	-2.2	/
O=C(CSc1ccc(Cl)cc1)NC1=NN(c2ccccc2)C(=O)C1	42.1*	14.8*	-0.8	8.5	5.0	-4.2	6.0
C/C(=N\OC(=O)c1ccccc1)c1cc(-c2ccc(Cl)cc2)no1	0.5	-3.1	5.2	0.2	-7.1	-0.3	/
COc1ccc2nc(N3C(=O)/C(=C/c4ccccc4)NC3=S)sc2c1	42.4*	-14.8	-3.0	10.6	11.8	3.8	56.5*
Cc1ccc2[nH]c3ccccc3c(=O)c2c1	-4.8	2.2	3.9	2.8	12.4	0.6	/
NC1=NC(=O)/C(=C\c2ccco2)S1	41.1*	1.6	-0.9	10.3	-3.6	1.9	31.1
Cc1ccc(C2Nc3cccc4cccc(c34)N2)s1	44.0*	-9.5	2.0	-1.0	-2.4	-8.1	11.0
CCCCNC(=O)CC1Nc2ccccc2NC1=O (stereo not drawn)	-0.2	-5.3	-6.0	-4.7	-2.9	0.6	/
O=C(O)c1[nH]c2ccccc2c1C(c1ccccc1)c1c(C(=O)O)[nH]c2ccccc12	37.6*	0.2	-3.8	-2.8	0.4	-4.6	29.6
C/C(N)=C(/C#N)C(=O)CSc1cc(C)c2ccccc2n1	-9.6	-0.1	6.2	4.4	-6.0	2.4	/
CCOC(=O)C1(CCOc2ccccc2)CCN(Cc2ccc(OC)cc2)CC1	3.2	0.3	-0.5	-10.6	-7.2	-2.5	/
Cc1ccc(NC(=O)Nc2c(C)[nH]c(=O)[nH]c2=O)cc1Cl	4.5	2.7	-6.9	-30.4	-11.9	-0.8	/
O=C(Cn1cc(C(F)(F)F)ccc1=O)NCCc1ccc(Cl)cc1Cl	-5.8	1.8	-2.9	12.2	-7.4	1.3	/
O=[N+]([O-])c1ccc2[nH]c(O)c(N=NC(=S)NCC3CCCO3)c2c1 (stereo not drawn)	40.3*	-2.9	3.7	-9.7	2.2	1.9	45.4*
O=C1CC(O)(C(F)F)Oc2ccc3ccccc3c21 (stereo not drawn)	51.0*	-0.4	0.4	-11.1	-5.7	-0.7	44.0*
Fc1ccccc1-c1csc(=Nc2cccnc2)n1CCCn1ccnc1	41.3*	-3.9	0.8	-1.9	2.8	-0.4	4.8
O=C(CSc1nnc(Nc2ccccc2F)s1)c1cc2ccccc2o1	14.0	-13.5	-30.7	-4.6	3.3	-19.8	/
CC(C)[C@H](NC(=O)N1CCn2c1nc1ccccc12)C(=O)NCc1ccccc1Cl	-1.2	4.7	-4.9	2.8	-11.9	-1.4	/
COc1ccc(-c2nc(CS(=O)(=O)CC(=O)NCCCN3CCOCC3)c(C)o2)cc1	3.1	3.0	5.5	-9.8	0.0	8.3	/
CC(=O)c1cccc(Oc2cc(NN3CCCCC3)c([N+](=O)[O-])cc2[N+](=O)[O-])c1	44.2*	6.2	0.2	-7.4	-0.3	2.1	28.9
CCCn1c(CCNC(=O)c2ccco2)nc2ccccc21	0.7	-1.8	1.7	5.5	9.3	1.0	/
CCOC(=O)c1c(CC(C)C)csc1NC(=O)CCl	76.0*	12.7	-4.1	11.3	2.5	-5.3	91.6*
O=C(CN(Cc1ccco1)C(=O)c1ccc(N2CCCC2=O)cc1)Nc1ccccc1C(F)(F)F	3.4	-4.8	5.7	-3.1	-11.4	3.7	/
C=C(C)c1cccc(C(C)(C)NC(=O)Nc2ncccn2)c1	38.7*	-2.3	-7.6	7.0	-3.5	-1.9	21.1
SMILES	GSTO1 counter	PAD4 FP inh	LYPLA2 counter	ZTA DNA inh	EBNA-1 inhibitor	LYPLA1 inh	GSTO1 confirm
O=C(c1ccccc1)c1ccc(C(=O)N2CCN(c3ccc(O)cc3)CC2)cc1	/	-3.6	/	/	/	/	/
COC(=O)c1ccccc1NC(=O)CSc1nc(C)cc(C)n1	6.7	-3.0	5.2	3.1	8.8	-0.6	/
Cc1cc(C)cc(NC(=O)CCc2c(C)nn(-c3ccc(N4CCCCC4)nn3)c2C)c1	67.0*	0.6	-5.2	7.1	2.7	0.1	7.4
Cc1ccc(S(=O)(=O)Nc2ccc(O)c(Sc3ncn[nH]3)c2)cc1	14.5	-5.2	-7.4	7.4	-27.9	0.5	/
O=C(Oc1ccc(OC(=O)c2ccco2)c(S(=O)(=O)c2ccc(Br)cc2)c1)c1ccco1	48.9*	3.1	-2.7	3.5	3.9	-2.7	4.4
CC1=CC(=O)c2ccccc2C1=O	39.0*!	-7.5	-2.4	2.7	2.7	-3.8	50.0*
Cc1ccc[n+](-c2nc([O-])sc2C=O)c1	21.1	1.6	14.1	-21.7	-0.6	1.9	/
CC1=NN(c2ccccc2)C(=O)/C1=C/c1cc2cc(C)ccc2nc1N1CCCCC1	68.3*	20.5*	2.7	13.3	9.4	1.4	3.7
CCc1ccc(S(=O)(=O)Nc2ccc(O)c3ccccc23)cc1	53.4*	12.3	13.3	-5.5	3.4	0.0	1.6
Cc1cccc(C)c1NC(=S)NCCc1ccc(O)c(O)c1	37.7*	-1.3	1.0	-15.2	4.4	1.9	6.9
CCC(=O)N=c1ccn(C2=Nc3ccccc3NC2=C(C#N)C#N)cc1	62.8*	-3.6	7.9	-15.0	-4.5	-1.1	21.1
COc1cc(/C=C2/SC(=O)N(CC(=O)N3CCCC3)C2=O)ccc1Oc1ccc([N+](=O)[O-])cn1	-0.8	-0.9	9.5	-9.6	-5.7	-1.9	/
CCNc1c(NS(=O)(=O)c2ccc([N+](=O)[O-])cc2)c(=O)oc2ccccc12	-3.4	0.3	4.6	-2.3	-12.9	-2.5	/
Nc1nc(NCc2ccco2)nc(Nc2cccc(F)c2)c1[N+](=O)[O-]	0.3	2.7	-9.9	5.6	5.1	-3.5	/
Cc1ccccc1NCC(=O)N=Nc1c(O)[nH]c2ccc([N+](=O)[O-])cc12	45.2*	-3.1	-1.7	6.5	8.2	-6.2	50.0*
CN1CCN(C2=C(NS(=O)(=O)c3ccccc3)C(=O)c3ccccc3C2=O)CC1	46.1*	0.5	-0.3	-25.4	-0.4	-1.1	10.1
NC(=O)CC(NC(=O)Cc1cccc2ccccc12)c1ccc(NCCCN2CCCC2=O)c([N+](=O)[O-])c1 (stereo not drawn)	-0.5	2.9	0.0	4.1	4.6	-0.7	/
Cc1ccc(C(=O)Nc2c(C)cc(-c3ccccc3)oc2=O)cc1	-3.3	-0.3	-2.6	4.0	-1.6	-1.4	/
CC(=O)N1CCc2[nH]c3ccc(C)cc3c2C1	53.8*	7.0	-0.7	-5.6	-9.2	2.1	2.3

Assay outcomes as filed in PubChem.
